# PubChem BioAssay AID504467 (National Center for Advancing Translational Sciences (NCATS), 2011)
# Among all 330,000 compounds or so, about 7,700 (2.3%) were called active. Not shown: some 26% with an inconclusive outcome. The list comes from a sample in which actives are over-represented; it also holds similar structures and randomly drawn compounds. A number with no mark means an inactive call. The call rests on the fitted dose curve; in most records, active means well fitted inhibition curve with a large enough effect; inconclusive means small, poorly fitted or top-dose-only effect, or effect the other way; inactive means flat fitted curve, though single readings scatter.
# Assay: qHTS screen for small molecules that inhibit ELG1-dependent DNA repair in human embryonic kidney (HEK293T) cells expressing luciferase-tagged ELG1; further: nearly all actives have a fitted effect of over 55% in size
# Conditions: HEK293T ELG1-luciferase reporter, luminescence, 16 h, DNA damage induced by 5-fluorouridine; series mostly up to 46.1 µM; activity change, negative = inhibition: at the top concentration
# Text: NIH Molecular Libraries Probe Production Network [MLPCN] NIH Chemical Genomics Center [NCGC] MLPCN Grant: 1 R03 MH092164-01 Assay Provider: Kyungjae Myung, NHGRI, NIH Keywords: MLPCN, qHTS, NCGC, genotoxicity, cancer Assay Overview: Cancer cells divide rapidly compared to normal cells in the body. During cell division, cancer cells need to duplicate their genome by DNA replication. The failure of genome duplication leads to cancer cells' death. Therefore, inhibitors of DNA replication could specifically kill cancer cells. Based on this concept, many chemotherapeutic agents were developed and have been used to treat cancer patients. However, there are a limited number of agents available in the clinical setting, and some of those that do exist have low efficacy and severe side effects. Therefore, if we can find the compounds that effectively block DNA replication either by directly damaging DNA or by inhibiting other cellular mechanisms, the options for cancer treatment will be broadened. With this in mind, we developed a quantitative high-throughput ELG1-luciferase reporter gene assay. Small molecules that specifically block ELG1 function in response to DNA damage can be identified by monitoring the suppression of luciferase activity. Since ELG1 defines a pathway for repairing DNA damage, agents blocking ELG1 function can be used to sensitize cancer cells to chemotherapeutic agents whose mechanism of action involves the induction of DNA damage.
# Assay Protocol Summary: For genotoxicity screening, 2,000 cells in 4 uL/well were dispensed into white, solid-bottom 1536-well plates using a solenoid-based dispenser. Following transfer of 1 uL 5-Fluorouridine and 23 nL compound or DMSO vehicle by a pin tool, the plates were incubated 16 hr at 37 °C and 5% CO2. 5 ul ONE-Glo (Promega) was then added to each plate and following a 30 min incubation at room temperature, luciferase activity was quantified on a ViewLux CCD-based plate reader.
# On the % scale 0 is the no-effect control and ±100 the full control effect; potency means the concentration at half of the fitted maximal effect.
SMILES,"activity change, negative = inhibition [%]",Potency
O=C(CCN1C(=O)c2ccccc2C1=O)Nc1ccncc1,0,–
O=C(NC1CCCCC1)C1CCCN(S(=O)(=O)c2cccs2)C1 (stereo unspecified),7.89,–
COc1ccc(/C=C/C(=O)OCC(=O)NC2CCCCCC2)cc1OC,-9.56,–
CCCc1cc(=S)n2c([nH]c3ccccc32)c1C#N,–,16.4 µM (active)
COc1ccc(-c2c(-c3cc(OC)cc(OC)c3)n(C)c3ccc(-c4ccn[nH]4)cc23)cc1,–,6.51 µM (active)
Cc1ccc(S(=O)(=O)N2CCC(C(=O)OCC(=O)N(C)c3ccccc3)CC2)cc1C,-24.6,–
NC(=O)c1nsc(C(=O)N(CCCN2CCOCC2)C(C(=O)NC2CCCCC2)c2ccc(Cl)cc2)c1N (stereo unspecified),5.9,–
COc1cccc(OC)c1C(=O)OCC(=O)/C(C#N)=C(\C)N,9.16,–
CC(=O)c1c(C)[nH]c(C(=O)N2CCN(S(=O)(=O)c3ccc(F)c(F)c3)CC2)c1C,8.13,–
O=C(CN1CCCCCC1)Nc1ccc(S(=O)(=O)N2CCCCC2)cc1,0.957,–
O=C(c1cccs1)N(Cc1cc2ccccc2[nH]c1=O)CC1CCCO1 (stereo unspecified),18.7,–
O=C(CN1C(=O)CCC1=O)Nc1ccc(S(=O)(=O)N2CCOCC2)cc1,14,–
Cc1nc2ccc(NC(=O)C3CCCCC3)cc2s1,11.8,–
COc1ccc(C=C(C#N)C#N)c(CSc2ccccn2)c1,-6.6,–
CCOc1ccc(CN2CCCN(C)CC2)cc1,9.71,–
CC(C)c1ccc2oc(=O)cc(CN3CCN(Cc4ccccc4)CC3)c2c1,-6.46,–
O=C(NCc1ccc(Cl)cc1)C1CCN(S(=O)(=O)c2cccs2)CC1,1.66,–
COc1ccc(/C=C/C(=O)NC(=S)N2CCCC(C(N)=O)C2)cc1 (stereo unspecified),12.9,–
CC(C)(C)OC(=O)C[C@@H]1C/C=C\C[C@@H](CC(=O)N[C@@H](CO)Cc2ccccc2)C(=O)N2CCC[C@H]2COC1=O,-0.459,–
COc1ccc(C(CNC(=O)COc2ccc([N+](=O)[O-])cc2)N2CCCCC2)cc1 (stereo unspecified),18.2,–
COc1ccc(NC(=O)c2cc([N+](=O)[O-])ccc2NC(=O)CNC2CCCCC2C)c(OC)c1 (stereo unspecified),-1.95,–
Cc1nn(-c2ccccc2)c(C)c1C(=O)OCC(=O)NC(=O)NC1CCCCC1,-26.1,–
O=C(CSCC(=O)Nc1cccc([N+](=O)[O-])c1)Nc1ccccc1,15.4,–
C=CCSc1nsc(NC(=O)Nc2cccc(C(C)=O)c2)n1,–,7.3 µM (active)

SMILES,"activity change, negative = inhibition [%]",Potency
CCn1nc(C(=O)Nc2ccc(N3CCOCC3)cc2)c2ccccc2c1=O,-3.51,–
COc1cc(S(=O)(=O)N2CCN=C2c2ccccc2)ccc1Cl,12.4,–
COc1ccc(CSc2nc(N3CCOCC3)c3c(c2C#N)CC(C)(C)OC3)cc1,–,0.92 µM (active)
CCN(CC)S(=O)(=O)c1ccc(N(C)Cc2ccc(C(F)(F)F)cc2)nc1,-28.6,–
CSc1ncccc1C(=O)Nc1ccc(C)cn1,12.8,–
O=C(NCc1ccccc1CN1CCCC1)c1cccc(S(=O)(=O)Nc2ccc(F)cc2)c1,2.84,–
COc1cccc(-c2nc(CS(=O)(=O)CC(=O)NCCc3ccc(OC)c(OC)c3)c(C)o2)c1,-23.3,–
Cc1c(NC(=O)CN(C)CC(=O)Nc2ccc(F)c(F)c2F)c(=O)n(-c2ccccc2)n1C,-1.81,–
CCCCC(=O)Nc1nc(C)c(-c2csc(Nc3ccc(Cl)cc3)n2)s1,–,20.6 µM (active)
Cc1nc2sc(C(=O)c3ccccc3)c(N)c2c2c1CCCC2,-1.68,–
Cc1ccc(-n2nc3c(=O)n(C(C)C(=O)NCc4ccc5c(c4)OCO5)nc(C)c3c2C)cc1 (stereo unspecified),-19.3,–
COc1ccccc1N1CCN(C(=O)c2ccc(S(=O)(=O)N3CCCCC3)cc2)CC1,-21.4,–
O=C(OCC(=O)N1CCN(c2ccccc2)CC1)c1ccc([N+](=O)[O-])s1,2.44,–
COc1ccc(C(=O)Nc2nc(-c3ccc(S(=O)(=O)N4CCOCC4)cc3)cs2)cc1,–,11.6 µM (active)
Cc1cc(C)cc(OCC(=O)Nc2ccc(N3CCOCC3)cc2N2CCOCC2)c1,–,16.4 µM (active)
COc1cccc(NC(=S)NCCCN2CCOCC2)c1,16.7,–
O=C(Nc1ccc(Cl)cc1)OCc1cc(-c2ccccc2)on1,4.31,–
CCN(c1ccccc1)S(=O)(=O)c1cccc(C(=O)O)c1,0.0915,–
Cc1ccc(CSCC(=O)N(C)CC(=O)Nc2ccc(C)cc2)cc1,-21.2,–
Cc1ccc2[nH]c(=O)c(CN(CCCN(C)C)C(=O)Nc3cccc(Cl)c3)cc2c1,0,–
O=C(NNC(=O)c1cccc(S(=O)(=O)Nc2ccc(Cl)cc2)c1)c1ccc(=O)[nH]c1,1.65,–
O=C(CN1C(=O)NC2(CCCCCC2)C1=O)Nc1ccc([N+](=O)[O-])cc1,15.8,–
CSCCC(NS(=O)(=O)c1ccc(C)cc1)C(=O)NCCc1c[nH]c2ccccc12 (stereo unspecified),-7.72,–
CCOc1ccc(N(CC(=O)Nc2cccc(OC)c2)S(C)(=O)=O)cc1,15.1,–

SMILES,"activity change, negative = inhibition [%]",Potency
NS(=O)(=O)c1ccc(CCNc2nc(C(F)(F)F)nc3ccccc23)cc1,–,11.6 µM (active)
COC(=O)CSC1=C(C#N)C(c2ccccc2OC)C(C(=O)OC)C(=O)N1 (stereo unspecified),2.99,–
O=C(c1cn(-c2ccccc2)nc1-c1cccnc1)N1CCN(S(=O)(=O)c2ccccc2F)CC1,–,14.6 µM (active)
CCc1ccc(S(=O)(=O)N/N=C\c2ccc([N+](=O)[O-])o2)cc1,0.784,–
O=C(c1cn(-c2ccccc2)nc1-c1cc2ccccc2oc1=O)N1CCOCC1,–,7.3 µM (active)
CCCC(=O)Nc1cccc(NC(=S)NC(=O)C(C)Oc2ccc(Cl)cc2Cl)c1 (stereo unspecified),–,20.6 µM (active)
CCN(C[C@H]1N[C@@](CC)(C(=O)OC)[C@H]2C(=O)N(Cc3ccccc3)C(=O)[C@@H]12)S(=O)(=O)c1ccccc1,-17,–
O=C(Nc1ccccc1N1CCCC1)c1ccc(F)c(S(=O)(=O)N2CCOCC2)c1,6.03,–
CC(=O)Nc1cccc(NC(=O)c2ccc3c(c2)CCN3S(C)(=O)=O)c1,-20.3,–
CCc1c(C)nc2c(-c3ccccc3)c(C)nn2c1Nc1ccc(NC(C)=O)cc1,–,16.4 µM (active)
CCOC(=O)N1CCN(C(=O)c2cn(C)c3ccc(S(=O)(=O)N(CC)CC)cc3c2=O)CC1,0.556,–
CC(C)(C)c1ccc(Oc2ccc(N)cc2)cc1,–,7.31 µM (active)
COc1cccc(CNC(=O)C2CCCN(c3ncnc4c3nc3n4CCCCC3)C2)c1 (stereo unspecified),–,18.3 µM (active)
CC(C)CN(C(=O)COC(=O)c1ccc2ccccc2c1)c1c(N)n(Cc2ccccc2)c(=O)[nH]c1=O,-18.6,–
O=C(NCCc1c[nH]c2ccccc12)C1CCN(Cc2ccc(Br)cc2)CC1,-14,–
O=C(CN1CCCCC1)N1c2ccccc2Sc2ccc(C(F)(F)F)cc21,-0.87,–
CC(C)(CNC(=O)Cc1ccc(Cl)cc1Cl)N1CCOCC1,3.16,–
Cc1sc2ncnc(SCC(=O)Nc3ccc(CN4CCCC4)cc3)c2c1C,-2.86,–
O=C(CN1CCN(c2ccccn2)CC1)N1CCc2ccccc21,1.75,–
O=C(COC(=O)CN1C(=O)C2CCCCC2C1=O)Nc1ccc(F)c(F)c1F (stereo unspecified),0,–
COc1ccc(-c2nn(-c3ccccc3)cc2C(=O)Nc2nc(CC(C)=O)ns2)cc1,-25.3,–
CCOC(=O)N1CCN(C(=O)c2cc3c(-c4ccc(Cl)cc4)nn(C)c3s2)CC1,-25.1,–
Cc1ccc(NC(=O)c2ccccn2)cc1S(=O)(=O)N1CCOCC1,5.46,–
CCN(CC)S(=O)(=O)c1ccc(N(C)Cc2cccc(OC)c2OC)nc1,–,13 µM (active)

SMILES,"activity change, negative = inhibition [%]",Potency
COc1ccc(/C(C)=N/Nc2cc(C(F)(F)F)ccc2Cl)c(OC)c1,-5.75,–
O=C(CN1C(=O)c2ccccc2S1(=O)=O)NC1CCCCC1,11,–
CCCN(Cc1cc2cccc(C)c2[nH]c1=O)S(C)(=O)=O,3.35,–
COc1ccc(C)cc1N(C(=O)Cn1nnc(-c2ccc(C)o2)n1)C(C(=O)NC1CCCC1)c1ccncc1 (stereo unspecified),0.49,–
Cc1ccc(NC(=O)c2ccc(S(=O)(=O)NCC3CCCO3)cc2)cc1C (stereo unspecified),-12.5,–
CS(=O)(=O)c1ccc(Cl)c(NC(=O)COC(=O)c2cccc(S(=O)(=O)N3CCCC3)c2)c1,-2.83,–
CC(=O)Nc1ccc(N2CCOCC2)c(C(=O)Nc2cccc(C)c2)c1,0.105,–
Cc1ccc2c(CN3CCN(S(=O)(=O)c4ccccc4C(F)(F)F)CC3)cc(=O)oc2c1,–,17.8 µM (active)
CSc1ncc(C(=O)Nc2ccc(C)cc2C)c(C)n1,6.34,–
CC(NC(=O)COC(=O)c1ccc2ccccc2n1)c1ccccc1 (stereo unspecified),17.5,–
CCOc1ccc(-n2c(SCC(=O)OC)nc3sc4c(c3c2=O)CCN(C)C4)cc1,7.61,–
O=C(C1CCCN(S(=O)(=O)c2ccccc2)C1)N1CCN(c2ccc(F)cc2)CC1 (stereo unspecified),–,11.6 µM (active)
Cc1cnc(C(=O)N2CCCC(N3CCN(c4ccccc4F)CC3)C2)cn1 (stereo unspecified),0.472,–
Cc1nn(CC(=O)Nc2nc3ccccc3s2)c(C)c1[N+](=O)[O-],19.8,–
CCNS(=O)(=O)c1ccc(CCC(=O)N2CCN(c3ccc(OC)cc3)CC2)cc1,-9.27,–
CCn1cc(C(=O)NCCO)c(=O)c2cc(F)c(N3CCN(C)CC3)cc21,12.3,–
COc1cc(-c2noc(C3CCCN(S(=O)(=O)c4cccc(Cl)c4)C3)n2)cc(OC)c1OC (stereo unspecified),–,20.6 µM (active)
CCCCN(CCCC)CCCNC(=O)CN1C(=O)COc2ccc(S(=O)(=O)N3CCC(C)CC3)cc21,11.5,–
c1ccc(-n2nnnc2NC2CCCCCC2)cc1,-0.841,–
Cc1oc2c(c1C(=O)N1CCOCC1)C(=O)c1ccccc1C2=O,–,4.61 µM (active)
O=C(CNCc1cccs1)Nc1cc(S(=O)(=O)N2CCCC2)ccc1Cl,–,16.4 µM (active)
Cn1nnnc1SCC(=O)Nc1cccc(S(=O)(=O)N2CCCCC2)c1,-0.942,–
Cc1nn(Cc2ccccc2)c(C)c1CNC(=O)c1ccc(F)c(S(=O)(=O)N2CCOCC2)c1,-0.807,–
Cc1nn(-c2ccccc2)c(C)c1NC(=O)COC(=O)c1cc(Cl)ccc1O,11.5,–
